This is part of a sample that, as a whole, favours compounds with a hit. Of some 83,000 tested, about 20% had one in any assay.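 Percent growth is the endpoint: 0 to 100 indicates growth inhibition (40 means 60% inhibition), 0 means no net growth, and negative values indicate cell death.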 Calls of active or inactive are those of the source. How the source made its calls: active means growth percent below 10; inactive means the rest.
test system: SF-539 CNS; experiment: NCI-60 one-dose screen, 48 h (100 = growth as untreated, 0 = no growth, -100 = all killed); settings: 10 µM unless noted

| SMILES | growth |
| --- | --- |
| COc1cccc(/C=C2\Oc3cc(OCCN4CCCC4)ccc3C2=O)c1 | 88.9% (inactive) |
| COc1ccc(-c2nc3ccc(-c4nc5ccc(N6CCN(c7ccncc7)CC6)cc5[nH]4)cc3[nH]2)cc1OC | 42.5% (inactive) |
| Cc1ccc(C2=NN3C(C2)c2cc(Br)ccc2OC32CCN(Cc3ccccc3)CC2)o1 (centres undefined) | 101% (inactive) |
| COc1cc2c(cc1-c1c(C)noc1C)ncc1nc(-c3ccccn3)n([C@H](C)COC(F)F)c12 | 41.7% (inactive) |
| Cc1oc(-c2ccc(Cl)cc2Cl)cc1C(=O)Nc1nccs1 | 95.9% (inactive) |
| COc1ccc2c(c1)c(-c1nonc1-c1cn(C)c3ccccc13)cn2C | -9.13% (active) |
| COC(=O)c1ccc(NC(=O)c2ccc(-c3cccc([N+](=O)[O-])c3)o2)cc1 | 90.5% (inactive) |
| COc1cccc(C2=NN3C(C2)c2cc(Br)cc(OC)c2OC32CCN(Cc3ccccc3)CC2)c1 (centres undefined) | 105% (inactive) |
| O=C1c2cc3c(cc2-c2c1c1cc(F)c(F)cc1c(=O)n2CCCn1ccnc1)OCO3 | -19.7% (active) |
| Cc1ccc2c(C(C[N+](=O)[O-])c3ccccc3F)c(-c3ccccc3)[nH]c2c1 (centres undefined) | 52.3% (inactive) |
| Cc1ccccc1COc1ccc(-c2onc(C)c2-c2ccc(Cl)cc2)cc1 | 63.5% (inactive) |
| COC[C@H](C)n1c(C2CCOCC2)nc2cnc3cc(-c4c(C)noc4C)c(OC)cc3c21 | 40.7% (inactive) |
| C#CCOc1ccc2ncnc(NCc3cccc(NC(=O)CCl)c3)c2c1 | 49.5% [8.25 µM] (inactive) |
| COc1cc(-c2nn(C)nc2-c2cc3ccccc3s2)cc(OC)c1OC | -9.68% (active) |
| O=C1NC(=S)N[C@H]1CC(=O)n1cnc2ccccc21 | 99% (inactive) |
| O=S(=O)(Nc1ccc(I)cc1F)c1ccc(-c2cnc(C3CC3)o2)cc1 | 44.1% (inactive) |
| CC[C@@H](C(=O)[C@@H](C)[C@@H](O)[C@H](C)[C@@H]1O[C@@H]([C@@H](CC)C(=O)O)CC[C@@H]1C)[C@H]1OC2(C=C[C@@H](O)[C@]3(CC[C@@](C)([C@H]4CC[C@](O)(CC)[C@H](C)O4)O3)O2)[C@H](C)C[C@@H]1C (some centres undefined) | -28.1% (active) |
| CCOC(=O)c1csc(NC(=O)COc2cccc(/C=C3\CSc4ccccc4C3=O)c2)n1 | -89.1% (active) |
| CN1CCN(c2ccc3nc(-c4ccc(OCCCCN5CCN(CCCCN6C(=O)c7cccc8cccc(c78)C6=O)CC5)cc4)[nH]c3c2)CC1 | 39.8% (inactive) |
| Cc1ncc(C(=O)Nc2ccc(CN3CCN(C)CC3)c(C(F)(F)F)c2)cc1C#Cc1cnc2cccnn12 | -52.2% (active) |

| SMILES | growth |
| --- | --- |
| Cc1nc2c3c(-c4ccccc4)c(-c4ccccc4)oc3ncn2n1 | 90.2% (inactive) |
| O=C(N/N=C/c1ccccc1O)c1ccccc1Nc1ccnc(C(F)(F)F)c1 | 0.988% (active) |
| COC(=O)[C@]12CCC(C)(C)C[C@H]1[C@H]1C(=O)C[C@@H]3[C@@]4(C)c5c([nH]c6ccccc6c5=O)C(C)(C)[C@@H]4CC[C@@]3(C)[C@]1(C)CC2 | 92.1% (inactive) |
| COc1ccc(-c2n[nH]nc2-c2csc3ccccc23)cc1OC | -2.39% (active) |
| O=C1c2ccccc2C(=O)c2c(N=Nc3[nH]c(=S)[nH]c3O)cccc21 | -32.3% (active) |
| Cn1c(NCCc2ccc(O)c(O)c2)nc2c1c(=O)n(Cc1ccc(Br)cc1)c(=O)n2C | 79.1% (inactive) |
| Cc1ccc(/C=C2\SC(=S)N(CC(=O)NCCCN3CCOCC3)C2=O)cc1 | 93.7% (inactive) |
| Cc1ccc(C2Oc3ccccc3C3CC(c4cccs4)=NN32)cc1 (centres undefined) | 90.1% (inactive) |
| C=CC(=O)Nc1cccc(-c2nc(SC)nc(NCCc3ccc(OC)c(OC)c3)c2C#N)c1 | 65.6% (inactive) |
| Cc1nc(/N=C(\N)NC(=O)Nc2cccc([N+](=O)[O-])c2)sc1C | 78.4% (inactive) |
| COc1ccc(-n2nc(C)c3c(Nc4ccc(NC(=O)Nc5ccc(Cl)c(C(F)(F)F)c5)cc4)ncnc32)cc1 | -5.4% (active) |
| O=C(/C=C/c1cccc([N+](=O)[O-])c1)c1ccc(O)c(CN2CCN(c3cc4c(cc3F)c(=O)c(C(=O)O)cn4C3CC3)CC2)c1 | 12% (inactive) |
| CCC([N+](=O)[O-])S(=O)(=O)c1ccc(C)cc1 (centres undefined) | 94.5% (inactive) |
| Cc1cn2c(/C=C3/C(=O)Nc4c3ccc3ccccc43)c(C(F)(F)F)nc2s1 | -5.73% (active) |
| O=C1c2cc3c(cc2-c2c1c1ccc(F)cc1c(=O)n2C[C@H](O)[C@@H](O)[C@H](O)CO)OCO3 | -44.6% (active) |
| O=C(Nc1cccc2[nH]c(C(F)(F)F)nc12)c1ccc(-n2cnnn2)cc1 | 103% (inactive) |
| Fc1ccc(CNc2cccc3[nH]c(C(F)(F)F)nc23)cc1 | 97% (inactive) |
| O=C1c2cc3c(cc2-c2c1c1ccc(F)cc1c(=O)n2CCCNCCO)OCO3 | -86.4% (active) |
| N#CN1CC[C@H](C(=O)Nc2cc3cc(C(N)=O)ccc3cn2)C1 | -35.9% (active) |

Reference: PubChem BioAssay (NCI)
